# Compounds without any hit were thinned out: in the full panel of roughly 79,000, 15% have a hit. Calls of active or inactive are those of the source. Rule as the data show it: active = growth inhibition above about 70%; inactive = the rest.
# Tests used:
# [1] = NCI Yeast Anticancer Drug Screen. Data for the rad50 strain (AID 155);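 also: 0% = growth of vehicle-only cultures of the same strain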; settings: S. cerevisiae rad50 strain growth inhibition; at 50.0 µM; active compounds read high
# Procedure, shortened: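 Yeast carrying a defined DNA repair defect were exposed to test compounds, and growth was compared with vehicle-treated controls to give percent inhibition.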
# [2] = NCI Yeast Anticancer Drug Screen. Data for the sgs1 mgt1 strain (AID 161);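 also: 0% = growth of cultures given vehicle only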; settings: S. cerevisiae sgs1 mgt1 strain, at 50.0 µM, active compounds read high
# Procedure, shortened: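 Compounds are added to genetically altered yeast, and growth is compared with cultures given vehicle alone to give percent inhibition.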
# [3] = NCI Yeast Anticancer Drug Screen. Data for the cln2 rad14 strain (AID 165);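 also: 0% = growth equal to vehicle treated cultures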; settings: S. cerevisiae cln2 rad14 strain, at 50.0 µM, active compounds read high
# Procedure, shortened: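 Yeast carrying cln2 and rad14 alterations (cell cycle control and DNA damage repair) were exposed to compounds. Growth inhibition was measured against vehicle-treated controls.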
# [4] = NCI Yeast Anticancer Drug Screen. Data for the bub3 strain (AID 167); settings: S. cerevisiae bub3 mutant strain, at 50.0 µM, active compounds read high
# Procedure, shortened: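 Compounds were applied to a genetically altered yeast strain carrying a cell-cycle control defect. Growth inhibition was scored against vehicle-treated controls.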
# [5] = NCI Yeast Anticancer Drug Screen. Data for the mlh1 rad18 strain (AID 175); settings: S. cerevisiae mlh1 rad18 strain growth inhibition; at 50.0 µM; active compounds read high
# Procedure, shortened: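 Growth inhibition of the yeast strain was measured after compound exposure and expressed relative to vehicle-treated controls. The strain carries defined defects in DNA damage repair.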
# [6] = NCI Yeast Anticancer Drug Screen. Data for the mec2-1 strain (AID 157); settings: S. cerevisiae mec2-1 strain, at 50.0 µM, active compounds read high
# Procedure, shortened: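 mec2-1 yeast strain, carrying an alteration in DNA damage repair or cell cycle control, was exposed to compounds; growth inhibition was measured relative to vehicle-treated controls.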
SMILES,growth inhibition [1],growth inhibition [2],growth inhibition [3],growth inhibition [4],growth inhibition [5],growth inhibition [6]
CC(O)CNC(=O)Nc1ccccc1 (stereo not given),-26.9% (inactive),-9.8% (inactive),-5.25% (inactive),3.95% (inactive),-17.6% (inactive),–
CC[O-].CC[O-].O=C([CH-]C(=O)c1ccccc1)CCCCCCC(=O)[CH-]C(=O)c1ccccc1.[Ti+4],-39.5% (inactive),-33.5% (inactive),-4.7% (inactive),4.95% (inactive),-17.7% (inactive),–
CCCCCCCc1ccc(N=Cc2ccc(OCCC)cc2)cc1,98.8% (active),98.9% (active),99% (active),97.7% (active),99.2% (active),–
CC(=O)NC1C(OC(C)C(=O)NC(C(=O)NC(CCC(=O)NCCCNC2c3ccccc3Nc3cccc([N+](=O)[O-])c32)C(N)=O)C(C)C)C(O)C(CO)OC1(C)OCc1ccccc1 (stereo not given),-29.1% (inactive),4.3% (inactive),13.4% (inactive),-25.8% (inactive),3.25% (inactive),–
CNn1c(-c2ccccc2)n[nH]c1=O,6.65% (inactive),11.4% (inactive),26.2% (inactive),6.45% (inactive),19.4% (inactive),–
C/C(=N\NC(=O)c1ccccc1O)c1cccc(/C(C)=N/NC(=O)c2ccccc2O)n1.O=S(=O)([O-])[O-].[Fe+2],11.4% (inactive),39.5% (inactive),-0.9% (inactive),0.65% (inactive),40.7% (inactive),–
O=C1CCCCCC1,9.95% (inactive),11.2% (inactive),-19.2% (inactive),-4.45% (inactive),3.4% (inactive),–
COC(=O)c1c2c(cc3c1CC1(C3)Cc3cc4c(c(C(C)=O)c3C1)CCC4)C=CC2 (stereo not given),0.15% (inactive),-26.1% (inactive),1.35% (inactive),-5.75% (inactive),-22.6% (inactive),–
O=C1c2cc([N+](=O)[O-])sc2C(=O)c2c([N+](=O)[O-])csc21,91% (active),92.5% (active),91.4% (active),92.1% (active),91.3% (active),–
CCCCCC/C=C/CCCCCCCC(=O)O,3.15% (inactive),5.3% (inactive),-9.9% (inactive),-1.75% (inactive),-16.9% (inactive),–
O=C/C=C/C=C/C=C/c1ccccc1,32.6% (inactive),14.4% (inactive),13.7% (inactive),-5.25% (inactive),27.6% (inactive),–
O=C1CS[C@@H]2C(=O)CCCC2C1 (stereo not given in full),-16% (inactive),-1.8% (inactive),-7.25% (inactive),-3.4% (inactive),-4.4% (inactive),–
O=C(OCc1ccccc1)C1(O)CCCCC1,-5.6% (inactive),-6.25% (inactive),-2.7% (inactive),-5% (inactive),-7.4% (inactive),–
COC(=O)C(Cc1ccccc1)NCCN (stereo not given),-0.1% (inactive),–,-17% (inactive),-5.95% (inactive),2.1% (inactive),7.4% (inactive)
CCCCCCCCCCCCCCCCO,-14.4% (inactive),-13.6% (inactive),-16.3% (inactive),-15.2% (inactive),-12.4% (inactive),–
C1=CC2=CC=CC3c4nc5ccc6ccccc6c5nc4C(=C1)C23 (stereo not given),11.4% (inactive),-0.9% (inactive),4.25% (inactive),-2.55% (inactive),8.75% (inactive),–
C1CC2CCC1CN(C1COC(N3CC4CCC(CC4)C3)CO1)C2 (stereo not given),-5.15% (inactive),9.7% (inactive),58.4% (inactive),4.9% (inactive),-0.65% (inactive),–
COc1cccc(NC(=S)NCc2cccnc2)c1,-13.4% (inactive),9.1% (inactive),9.25% (inactive),-13.2% (inactive),-5.3% (inactive),–
O=C(Nc1ccc(Cl)cc1)Nc1nnc2nc(C3(c4nc5nnc(NC(=O)Nc6ccc(Cl)cc6)n5[nH]c4=O)Cc4ccccc4C3=O)c(=O)[nH]n12,29.5% (inactive),8.3% (inactive),12.9% (inactive),8.75% (inactive),2.3% (inactive),–
CO/C=C1/CCc2c(ccc3cc(OC)ccc23)C1=O,-1.5% (inactive),10.5% (inactive),-0.8% (inactive),3.2% (inactive),-6.55% (inactive),–
Cc1ccc(N=Nc2ccc([N+](=O)[O-])cc2)c([N+](=O)[O-])c1,10.9% (inactive),-4.5% (inactive),17.4% (inactive),18.4% (inactive),-12.6% (inactive),–
CC(=O)CC1CCCCCC1,4.3% (inactive),0.45% (inactive),-11.3% (inactive),2.1% (inactive),6.3% (inactive),–
CC12CCC(C/C1=N\O)C2(C)CBr (stereo not given),13.4% (inactive),-4.35% (inactive),-1.1% (inactive),-2.3% (inactive),5.1% (inactive),–
Nc1nc(SCC(=O)O)[nH]c(=O)c1NS(=O)(=O)c1ccccc1[N+](=O)[O-],21.4% (inactive),-2.4% (inactive),23.1% (inactive),2.75% (inactive),5.6% (inactive),–
Cc1ccc2cc(CCCC(=O)O)ccc2c1,43.4% (inactive),38.7% (inactive),31.6% (inactive),40.9% (inactive),24.9% (inactive),–
CSC(=NNC(N)=O)SC,4.4% (inactive),1.2% (inactive),-14.2% (inactive),-9.7% (inactive),5.4% (inactive),–
O=CC1=CCC2c3[nH]c4ccccc4c3CCN2C1 (stereo not given),24.9% (inactive),25.7% (inactive),27.2% (inactive),28.2% (inactive),19.8% (inactive),–
O=S(=O)(O)CS(=O)(=O)O,-21.9% (inactive),8.3% (inactive),-26.4% (inactive),4.9% (inactive),-1.15% (inactive),–
[O-][n+]1c2ccc(Cl)cc2nc2ccc(Cl)cc21,-9.35% (inactive),-8.25% (inactive),-27.4% (inactive),1.45% (inactive),-4.6% (inactive),–
Cc1ccc(S(=O)(=O)Oc2cccc(Br)c2)cc1,8.25% (inactive),21.9% (inactive),-17.4% (inactive),-1.1% (inactive),7.55% (inactive),–
